{"source": "PubChem BioAssay AID540317", "about": "(National Center for Advancing Translational Sciences (NCATS), 2011)", "note": "The campaign covered roughly 390,000 compounds. About 2,200 (0.56%) were called active. About 3% were inconclusive and are not listed. Shown is part of a subset that was picked to be rich in actives. Unmarked numbers belong to inactive results. The call rests on the fitted dose curve; in most records, active means well fitted inhibition curve with a large enough effect; inconclusive means small, poorly fitted or top-dose-only effect; inactive means no such curve, though single readings can be large or run the other way. Potency means the concentration at half of the fitted maximal effect.", "data": [{"biological_target": "Chromobox protein homolog 1 (Homo sapiens) (UniProt P83916)", "sequence (P83916 whole entry, looked up)": "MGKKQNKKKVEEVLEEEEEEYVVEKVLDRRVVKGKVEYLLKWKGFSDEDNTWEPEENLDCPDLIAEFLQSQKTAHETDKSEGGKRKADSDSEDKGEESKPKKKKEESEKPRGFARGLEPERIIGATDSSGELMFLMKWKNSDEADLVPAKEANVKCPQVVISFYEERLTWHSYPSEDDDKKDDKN", "assay": "HTS for Inhibitors of HP1-beta Chromodomain Interactions with Methylated Histone Tails; further: nearly all actives have a fitted effect of over 70% in size", "conditions": "AlphaScreen HP1-beta / biotin-H3K9me3 peptide binding; series mostly up to 114 µM; activity change, negative = inhibition: at the top concentration", "in_short": "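AlphaScreen: HP1-beta (50 nM) preformed 30 min with biotin-H3(1-18)K9me3 peptide (50 nM) in PBS pH 7.4, 0.01% Tween-20. Compound added for 30 min at RT, then streptavidin donor/nickel chelate acceptor beads (10 ug/mL) for 30 min.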", "values": [{"smiles": "CCOc1ccc(N(Cc2ccccc2)C(=O)c2nc(SCC)ncc2Cl)cc1", "activity change, negative = inhibition": "39.6%"}, {"smiles": "Oc1ccc(Br)cc1C1C=C(c2ccc3c(c2)OCO3)NC(c2ccc(Cl)cc2)N1", "note": "(stereo not given)", "activity change, negative = inhibition": "4.38% [at 57 µM]"}, {"smiles": "Cc1ccc(Cc2nc3ccccc3nc2SCC(=O)Nc2cccc(C(F)(F)F)c2)cc1", "activity change, negative = inhibition": "24% [at 57 µM]"}, {"smiles": "COc1ccc(-c2nn3c(-c4ccc(OC)cc4)nnc3c3ccccc23)cc1", "activity change, negative = inhibition": "33.3%"}, {"smiles": "CC(C)Cn1c(=O)c2ccccc2n2c(CCC(=O)N3CCN(c4cccc(Cl)c4)CC3)nnc12", "activity change, negative = inhibition": "19.7%"}, {"smiles": "CCOC(=O)c1ccccc1NC(=O)c1sc2nc(-c3ccc(F)cc3)cn2c1C", "activity change, negative = inhibition": "13.2% [at 57 µM]"}, {"smiles": "CCOC(=O)N1CCN(C(c2cccnc2)c2ccc3cccnc3c2O)CC1", "note": "(stereo not given)", "Potency": "8.91 µM (active)"}, {"smiles": "COC(=O)C(CC(C)C)NS(=O)(=O)c1cc(Br)ccc1Br", "note": "(stereo not given)", "activity change, negative = inhibition": "30.3%"}, {"smiles": "COc1ccc(/C=N/n2c(C)cc(C)cc2=O)cc1", "activity change, negative = inhibition": "17.3%"}, {"smiles": "CCOc1ccccc1NC(=O)CSc1ncc(S(=O)(=O)c2ccc(C(C)(C)C)cc2)c(=O)[nH]1", "activity change, negative = inhibition": "15.9%"}, {"smiles": "COc1ccccc1CNC(=O)C(=O)NCC(c1ccco1)S(=O)(=O)c1ccc(F)cc1", "note": "(stereo not given)", "activity change, negative = inhibition": "27.2%"}, {"smiles": "Cc1ccc(CSCC2Nc3ccc(C(=O)N4CCN(c5ccc(F)cc5)CC4)cc3NC2=O)cc1", "note": "(stereo not given)", "Potency": "20 µM (active)"}, {"smiles": "COc1ccc(N2CCN(Cc3ccc(Br)s3)CC2)cc1", "Potency": "17.8 µM (active)"}, {"smiles": "Cc1cccc(Nc2cc(C)nc(-n3nc(C)cc3C)n2)c1", "activity change, negative = inhibition": "25.9% [at 57 µM]"}, {"smiles": "CCOc1ccc(S(=O)(=O)N2CCN(C(=S)NCC3CCCO3)CC2)cc1", "note": "(stereo not given)", "activity change, negative = inhibition": "28.5%"}, {"smiles": "Nc1ccccc1SC(C[N+](=O)[O-])c1ccccc1", "note": "(stereo not given)", "Potency": "15.8 µM (active)"}, {"smiles": "CCOc1ccc(S(=O)(=O)NCCC(=O)NCC2CCCO2)cc1", "note": "(stereo not given)", "activity change, negative = inhibition": "27.3%"}, {"smiles": "COc1ccc(-c2nc3c4ccccc4n(CC(=O)Nc4ccc(C(C)=O)cc4)c(=O)n3n2)cc1", "activity change, negative = inhibition": "35.1%"}, {"smiles": "CC(=O)N1CCCc2cc(S(=O)(=O)N3CCC(C(=O)NC4CCCCC4)CC3)ccc21", "activity change, negative = inhibition": "14.9% [at 57 µM]"}, {"smiles": "Oc1cc2c(cc1O)CN(C(=S)NCCc1ccc(Cl)cc1)CCC2", "Potency": "50.1 µM (active)"}, {"smiles": "O=C(Nc1cc2c3c(c1)C1CCCC1CN3CC1CCCC21)c1ccc([N+](=O)[O-])cc1", "note": "(stereo not given)", "Potency": "11.2 µM (active)"}, {"smiles": "OCCN1CCOCCOCCN(CCO)CCN(CCO)CC1", "activity change, negative = inhibition": "48.4%"}, {"smiles": "O=C(NCc1ccc2c(c1)CCN2C(=O)c1ccccc1)Nc1cc(F)ccc1F", "activity change, negative = inhibition": "-2.95% [at 57 µM]"}, {"smiles": "CCCC(=O)NC(=S)Nc1ccc(CN2CCOCC2)cc1", "activity change, negative = inhibition": "32.7%"}, {"smiles": "Cc1ccc(C)c(Cn2c(CCCNC(=O)C3CCCCC3)nc3ccccc32)c1", "activity change, negative = inhibition": "31.9%"}, {"smiles": "CC1CCN(C(=S)c2cccc(O)c2)CC1", "activity change, negative = inhibition": "-6.99%"}, {"smiles": "COc1ccc2c(c1)c(=Cc1ccc(N(C)C)cc1)c1cc(-c3ccccc3)[n+](C)n12", "Potency": "39.8 µM (active)"}, {"smiles": "CC(=O)Oc1ccc(OC(C)=O)c2c1C1C=CC2CC1", "Potency": "89.1 µM (active)"}, {"smiles": "CCCNC(=O)C1CCN(c2nc3ccc(C)cc3[nH]2)CC1", "activity change, negative = inhibition": "17.6% [at 57 µM]"}, {"smiles": "COc1ccc(N2CCN(c3cc(C)nc4nncn34)CC2)cc1", "activity change, negative = inhibition": "19.4%"}, {"smiles": "CCn1c(SCC(=O)NC2CC2)nnc1-c1ccncc1", "activity change, negative = inhibition": "17.1%"}, {"smiles": "COc1ccc(S(=O)(=O)NCC(c2ccc(N(C)C)cc2)N2CCCC2)cc1", "note": "(stereo not given)", "activity change, negative = inhibition": "6.18%"}, {"smiles": "O=C(CN1CCN(c2ccc(O)cc2)CC1)Nc1ccc(-c2ccccc2)cc1", "Potency": "79.4 µM (active)"}, {"smiles": "COc1ccccc1-c1cc(C(F)(F)F)nc(S(=O)(=O)CCCC(=O)Nc2ccc(F)cc2F)n1", "activity change, negative = inhibition": "62.8%"}, {"smiles": "COc1ccc(Cl)cc1NC(=O)c1sc2nc3c(cc2c1N)CN(C)CC3", "activity change, negative = inhibition": "16.1%"}, {"smiles": "Cc1c(Cl)cccc1NC(=O)C(=O)NCCc1csc2nc(-c3ccccc3F)nn12", "activity change, negative = inhibition": "14.2% [at 57 µM]"}, {"smiles": "O=C(NCc1ccccn1)[C@]1(C(F)(F)F)C[C@H](CCc2ccccc2)CCCO1", "activity change, negative = inhibition": "21.8%"}, {"smiles": "COc1ccc(C(=O)Nc2c(Cl)cc(Cl)cc2C(=O)N2CCC(C)CC2)cc1", "activity change, negative = inhibition": "6.49%"}, {"smiles": "O=c1cc(-c2ccccc2)n2c(SCc3ccccc3)nnc2[nH]1", "activity change, negative = inhibition": "41.7%"}, {"smiles": "CCOC(=O)c1c(C)n(S(=O)(=O)c2ccc(C)cc2C)c2ccc(NS(=O)(=O)c3ccc(C)cc3C)cc12", "activity change, negative = inhibition": "17.2%"}, {"smiles": "CNC(=O)[C@]1(C(F)(F)F)C[C@H](CCc2ccccc2)CCCO1", "activity change, negative = inhibition": "17.5%"}, {"smiles": "Cc1nn(C)cc1/C=C1\\CCC/C(=C\\c2cn(C)nc2C)C1=O", "activity change, negative = inhibition": "12.7%"}, {"smiles": "COc1ccc(C)cc1N(C)C(=O)c1c(C)oc2ncnc(N3CCOCC3)c12", "activity change, negative = inhibition": "5.31%"}, {"smiles": "C[n+]1ccccc1C1CCCC/C1=N\\Nc1ccc([N+](=O)[O-])cc1[N+](=O)[O-]", "note": "(stereo not given)", "activity change, negative = inhibition": "21.4%"}, {"smiles": "COc1ccc(Cc2nnc(SCC(=O)c3cccc([N+](=O)[O-])c3)n2C)cc1", "activity change, negative = inhibition": "8.15%"}, {"smiles": "Cc1n[nH]c(=O)n1-c1ccc(Oc2ccccc2)cc1", "activity change, negative = inhibition": "21%"}, {"smiles": "O=[N+]([O-])c1ccc(N/N=C2/CCCCC2c2ccccn2)c([N+](=O)[O-])c1", "note": "(stereo not given)", "Potency": "35.5 µM (active)"}, {"smiles": "CCS(=O)(=O)c1cc([N+](=O)[O-])c(Sc2ccccc2N)s1", "Potency": "39.8 µM (active)"}, {"smiles": "CCN1CCN(c2cc(C)c3cc(NC(=O)c4cc(Cl)ccc4OC)ccc3n2)CC1", "activity change, negative = inhibition": "10.9%"}, {"smiles": "CN(C)c1ccc(C(CC(=O)O)C(=O)O)cc1", "note": "(stereo not given)", "activity change, negative = inhibition": "3.78%"}]}]}
